We go through 59 compounds from PubChem BioAssay AID2314 (National Center for Advancing Translational Sciences (NCATS), 2010).

Structures are written as SMILES. Among all 300,000 compounds or so, about 37,000 (12%) were called active. The entries come from a sample that favours actives as a whole. Values without a mark were called inactive. Rule as the data show it: active = max response mostly above about 13% (no sharp cut-off); inactive = mostly below about 14%.

The nature of this assay: Cycloheximide Counterscreen for Small Molecule Inhibitors of Shiga Toxin. Also: read at 38.3 µM for the half of the compounds with a filed dose; 0% is about no effect. Particulars: cell reporter, cycloheximide protein synthesis inhibition counterscreen; hits give high values. Background: A counterscreen serves to expose hits that act by an unwanted route or on another target.
Take `O=S(=O)(Nc1ccc(Oc2ncccn2)c(Cl)c1)c1ccc(F)cc1`: the max response was 5.26%.
For `COc1cc(C(=O)NCc2nnc(SCC(=O)Nc3nc4ccc(C)cc4s3)o2)cc(OC)c1OC` the value was 4.75%.
To `c1ccc(-n2nnnc2NC2CCCCCC2)cc1` belongs -1.89%; to `CCOC(=O)[C@@H]1[C@H]2COc3cc(OC)ccc3[C@@H]2N2C(=O)N(c3cccc(C)c3)C(=O)[C@@]12C`, -1.45%; to `CCOc1ccccc1CNS(=O)(=O)c1cc(-c2cc(C)no2)ccc1C`, 5.17%.
As to `CCCC1OC23CCCCC2C(C#N)(C#N)C1(C#N)C(=N)O3` (centres undefined), the max response is -1.48%.
For `CCC1CCCCN1C(=O)Nc1cccc(NC(=O)N2CCCCC2CC)c1` (centres undefined) the value was 4.95%; for `Cc1ccc(S(=O)(=O)NCCCn2ccnc2)cc1C(=O)NC(C)C`, -2.94%.
To `CC1CCCCC1NC(=O)CO/N=C/c1ccc(OC(F)F)cc1` (centres undefined) belongs 1.26%.
For `COCCOC(=O)c1sc(=S)n(CCOC)c1N` the value was -1.77%.
For the compound `O=S(=O)(c1cccc(S(=O)(=O)N2CCC(n3nnc4ccccc43)CC2)c1)N1CCCCC1`, the max response was -11.1%.
To `COCCc1nn2c(=O)cc(COC(=O)c3cc(OC)c(OC)c(OC)c3)nc2s1` belongs 3.56%; to `COc1ccc(C(=O)Nc2sc(C)c(C)c2CN2CCOCC2)cc1`, 80% (active).
For `Cc1ccccc1NC(=O)C1CCCN(C(=O)NCc2ccccc2)C1` (centres undefined) the value was -2.13%; for `COc1ccc(CN(C(=O)CSc2nnc(-c3ccc(OC)c(OC)c3)o2)c2ccc(F)cc2)cc1`, -0.972%.
To `COCC(C)NC(=O)c1ccc(Cl)c(Cl)c1` (centres undefined) belongs 0.894%; to `COc1ccc(-n2nnc3c(=O)n(CC(=O)OCc4ccccc4)cnc32)cc1`, 0.544%.
In the case of `COc1ccc(C(=O)NC(=S)Nc2ccc(Cl)cn2)cc1OC`, the max response is -1.11%.
For `CCOC(=O)Nc1ccc(NC(=O)OCC)cc1` the value was 38.2% (active).
For `Cn1c(Cn2nnc3ccccc32)nnc1SCC(=O)c1ccccc1F` the value was 1.74%; for `C=CCn1c(SCn2nnc3ccccc3c2=O)nnc1-c1ccc(Cl)cc1`, 8.6%; for `CC1(C(=O)O)CCC(C(=O)Nc2ccc(Cl)c(Cl)c2)C1(C)C` (centres undefined), -1.72%.
To `CCCc1ccc(-c2c(C)sc(NC(=O)c3ccnn3C)c2C#N)cc1` belongs -3.68%; to `CCc1nn(CC(=O)N2CCN(CC)CC2)c(=O)c2cccn12`, -0.288%; to `COC(=O)c1ccc(Oc2nc(NC(C)C)nc(SC)n2)cc1`, 9.19% (active).
Consider `CCc1ccc(N(C(=O)c2csnn2)C(C(=O)NC2CCCCC2)c2cccnc2)cc1` (centres undefined), for which the max response was 6.38%.
To `O=C(CSc1nc2ccccc2o1)N1CCN(c2ccc(Cl)cc2)CC1` belongs 3.68%; to `Clc1cccc(Cl)c1OCCOCCNCc1ccccc1`, 1.5%; to `CCOC(=O)c1sc(=NC(=O)c2ccc(Br)cc2)n(C)c1C`, 7.25%.
To `COc1ccc(Nc2ncnc3sc(C)cc23)cc1` belongs 41% (active); to `Cc1ccc(S(=O)(=O)c2c[nH]c3ccc(Cl)cc3c2=O)cc1`, -0.873%.
On to `O=C(CCC1CCCC1)N=C1SC2CS(=O)(=O)CC2N1Cc1ccccc1` (centres undefined), for which the max response is 0.661%.
For `Cc1nn(CC(=O)NC2CCCCC2)c(=O)c2cccn12` the value was 10.6%.
For `Cn1nnc2cc(C(=O)NCCC3=CCCCC3)ccc21` the value was 36.9% (active); for `Cc1ccc(C2C3=C(Nc4[nH]n(-c5ccccc5)c(=O)c42)c2ccccc2C3=O)cc1` (centres undefined), -3.8%.
On to `Cc1ccc(Nc2nnc(SCC(=O)c3cc4ccccc4o3)s2)cc1C`, for which the max response was 10.2%.
For `O=C(O)CS/C(=C\c1ccc(F)cc1)c1nc2ccccc2s1` the value was 37.2% (active); for `Cc1nc2nc[nH]n2c(=O)c1C/C=C/c1ccccc1`, 10.1%.
For `O=C(Nc1ccnn1C1CCN(Cc2cccc(OCCO)c2)CC1)C1CCCC1` the value was -3.51%.
`COc1cc(C(=O)NCc2nnc(SCC(=O)c3ccc(Cl)cc3)o2)cc(OC)c1OC`: the max response is 2.18%.
To `CC(C)(C)OC(=O)NNc1c2ccccc2nc2ccccc12` belongs 11.3% (active); to `O=C(NCCOCc1ccc(Cl)cc1)c1ncn[nH]1`, -5.7%.
Consider `O=C(Nc1ccn(Cc2ccccc2F)n1)c1ccc(COc2ccc(Cl)cc2Cl)o1`, for which the max response was 15.1% (active).
To `CC(=O)c1ccc2c(c1)c1ccccc1n2CC(C)C` belongs 3.09%.
Turning to `C=CCNC(=S)/N=c1/ccccn1Cc1ccccc1`, the max response is 1.08%.
For `C/C=N/NC(=O)CCCC(=O)N/N=C/C` the value was -6.46%; for `Cc1cc(C(=O)N/N=C/c2ccc(O)c([N+](=O)[O-])c2)c(C)n1-c1ccc(F)cc1`, 24.9% (active); for `Cc1ccc(C(=O)N/C(=C\c2ccc(F)cc2)C(=O)NCCN2CCOCC2)cc1`, -2.99%.
To `O=C(N/N=C\c1ccc(Br)cc1)c1ccc(Cn2cccn2)o1` belongs 19.8% (active); to `Cc1cc(S(=O)(=O)N2CCOCC2)ccc1OCC(=O)N1CCOCC1`, 0.946%.
For `C=C(C)CNC(=S)/N=c1\scc(C)n1CC` the value was 10.1%.
For the compound `Cc1nc(-c2ccccc2)sc1-c1nc(-c2ccccc2)ncc1S(=O)(=O)c1ccccc1`, the max response is 1.01%.
To `O=C(NCc1ccncc1)C(=O)NCC1OCCN1S(=O)(=O)c1ccc(Br)cc1` (centres undefined) belongs -5.83%.
On to `COC(=O)c1ccc(NCC(=O)N2CCCCCC2)cc1`, for which the max response was 19.4% (active).
For `COc1ccc2c(C)cc3nnnn3c2c1`, the max response was -1.91%.
To `COc1cc(NC(=S)N2CCCC(C)C2)c(OC)cc1Cl` (centres undefined) belongs 17.5% (active); to `COC(=O)CC1=NN(c2ccccc2)C(=O)C1`, -2%; to `O=C(N/N=C/c1ccco1)c1ccc(C(=O)N/N=C/c2ccco2)o1`, 11.6%.
For `Cc1ccc(Cc2nc(-c3cccc(C)c3)no2)cc1` the value was 31.8% (active).
